Assay outcomes: PubChem BioAssay, National Center for Advancing Translational Sciences (NCATS)
BRCA1 expr act = qHTS Assay to Identify Small Molecule Activators of BRCA1 Expression; AID 624202, 2012; MCF7-BRCA1-FFLuc reporter, luminescence, 48 h; response scale: scaled: vehicle 0%, 10 µM genistein 100%; Potency, µM (doses to about 46.1 µM), without a hit: at the top dose activation, usual class: activators; actives 1.1% (n = 380,000); note: potency is the fitted concentration of half-maximal effect; nearly all actives have a fitted effect of over 80% in size
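MCF7-BRCA1-FFLuc, 2000 cells/well; 2 h attach, 37 °C/5% CO2; compound 48 h; luciferase substrate 15 min; luminescence end-point. Norm. to genistein 10 microM max activation and DMSO; concentration-response curves fitted.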
AT treatment = qHTS Assay for Identifying a Potential Treatment of Ataxia-Telangiectasia; F2112 A-T fibroblasts, KAP-1 phosphorylation AlphaLISA; neocarzinostatin DNA damage 30 min before lysis; Potency, µM (highest dose often 57.5 µM), for inactives: at the top dose activation, hits mostly activators; actives 0.19% (n = 320,000); AID 485349, 2010; note: potency is the fitted concentration of half-maximal effect; % of control where 0% means no effect; nearly all actives have a fitted effect of over 45% in size
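hTERT-immortalized A-T patient fibroblasts (F2112), 500 cells/well in OPTI-MEM, 1% FBS, got compounds for 60 min, then NCS for 30 min at 37C. Lysates were then assayed for phospho-KAP-1 by AlphaLISA (anti-pKAP1 donor, anti-KAP1 acceptor beads), 6 hr at 25C.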
CCT modulator = High-Throughput Screening for Modulators of Cytosolic Chaperonin Activity; actives 0.3% (n = 360,000); activity change, % (test concentration not listed), hits read low; purified chaperonin ATPase assay, HTRF ADP detection, 30 min; AID 651819, 2012; in the data active = activity change below about -30%; note: % is set by controls: 0 for no effect and ±100 for the full control effect
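ATPase activity: ADP formed was measured by HTRF Transcreener (665/615 nm ratio) after 30 min at 37 deg C with 10 uM ATP. Compounds screened at one 76 uM concentration against 40 or 20 nM TRiC in Tris pH 7.4/KCl/MgCl2/DTT buffer.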
Mm-Cpn inhibitor = Inhibitors of TCP-1 ring complex (TRiC) of Methanococcus maripaludis (MmCpn): qHTS | purified Mm-Cpn ATPase, ADP Transcreener TR-FRET | Potency, µM (titrated, usually from 76.9 µM), for the others: at the top dose activity, negative = inhibition, usual class: inhibitors | actives 0.031% (n = 330,000) | AID 504842, 2011; note: potency is the fitted concentration of half-maximal effect; % is set by controls: 0 for no effect and ±100 for the full control effect; nearly all actives have a fitted effect of over 80% in size
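ATPase read-out: TR-FRET ADP immunoassay (anti-ADP Eu cryptate vs ADP-d2), ex 320 nm, em 590/665 nm; signal drops as ADP forms. Enzyme 25 nM, ATP 10 uM, 30 min at 37°C after 10 min compound preincubation.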
Akt phos inh = HTS Assay for Inhibitors of Akt Phophorylation: Primary Screen. Neuro2A IGF-stimulated pAkt S473 HTRF, 20 min; active compounds read low. activity change, % for hits at 50 µM. actives 0.32% (n = 360,000). AID 651550, 2012; in the data active = activity change below about -80%; inconclusive = mostly about -51% to -80%; note: % is set by controls: 0 for no effect and ±100 for the full control effect
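Neuro2A cells in DMEM with 0.5% FBS, overnight at 37 deg C, given compound at single 50 µM final, then IGF (6 nM final) for 20 min at 37 deg C. Lysed; phospho-Akt Ser473 by HTRF after 24 h, 665/615 ratio.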
* = called active by the depositor; i = inactive; ? = inconclusive; nt = no result given. Only some compounds are listed: those with a hit (about 1.8% of all), similar ones and a draw of the others. Unless noted, calls come from the whole dose curve; as a rule, active = well fitted curve in the direction sought with a large enough effect; inconclusive = small, poorly fitted or top-dose-only effect, or another doubt; inactive = no such curve, though single readings can be large; an effect the other way counts as inactive or inconclusive.

SMILES | BRCA1 expr act | AT treatment | CCT modulator | Mm-Cpn inhibitor | Akt phos inh
CS(=O)(=O)c1ccccc1NC(=O)COc1ccccc1C(=O)Nc1ccccc1 | -6% | nt | nt | nt | nt
COc1cc2nc(N3CCOCC3)nc(NC(C)C)c2cc1OC | 1% | nt | nt | nt | nt
Cc1cc(NC(=O)CSc2nc3ccsc3c(=O)n2Cc2ccccn2)n[nH]1 | 5.6µM* | 1% | -4 | -1% | i
Cc1[nH]c2ccccc2c1C(=O)C(=O)Nc1ccc2c(c1)OCO2 | 2.5µM* | 12% | 2 | -5% | i
CCOC(=O)c1nn2c(C(F)(F)F)cc(-c3ccc(OC)cc3)nc2c1Br | -15% | 2% | -33* | -1% | i
N#Cc1cccc(-c2csc(C(O)(c3ccccc3)C(F)(F)F)n2)c1 (stereo not given) | -52% | nt | -6 | nt | i
Cc1ccc(C)c(CSc2cn(CCNC(=O)c3cccs3)c3ccccc23)c1 | -44% | nt | nt | nt | nt
Cc1ccc(NC(=O)Cc2cccs2)cc1Cl | 11µM* | 7% | 2 | 3% | i
CC(=O)c1cccc(NC(=O)c2nc(-c3ccc(C)cc3)n3c2CCCCC3)c1 | -30% | nt | nt | nt | nt
CCN(CC)C(=O)C1CC(c2ccc(OC)cc2)=NO1 (stereo not given) | 10µM* | -5% | -1 | 1% | i
CN(C)/C=N/c1ncc(C(=O)c2ccccc2)s1 | 5.6µM* | 1% | -2 | -5% | i
Cc1cc(Cl)ccc1OCC(=O)NNC(=O)c1cccs1 | 61% | nt | -1 | nt | i
O=C(O)c1ccc(CSc2nc3ccccc3c(=O)n2-c2ccccc2)cc1 | 0% | -8% | -6 | 1% | i
CC(=O)c1ccc(OCc2cc(C(=O)N(C)C3CCOC3)no2)cc1 (stereo not given) | 13µM* | 0% | 1 | 0% | i
CC(C)COCC(O)CCC(=O)NNC(=S)Nc1ccccc1 (stereo not given) | 17% | 3% | -3 | 0% | i
C=CCc1cccc(C=Nc2cccn3cc(-c4ccccc4)nc23)c1O | 11µM* | -1% | 1 | -8% | i
CC1CCN(C(=S)NCCc2ccccc2)CC1 | 7.1µM* | -3% | -1 | 3% | nt
O=C(NCc1ccc(Cl)cc1Cl)Nc1ccccc1 | ? | nt | 0 | nt | i
N#Cc1c(SCC(=O)O)nc(-c2ccccc2)c2c1CCCC2 | -21% | -5% | -4 | -11% | i
CC1CCCCN1C(=O)CSc1nnc(-c2ccccc2F)o1 (stereo not given) | 3.2µM* | 6% | 0 | -1% | i
NS(=O)(=O)c1cccc(NC(=O)c2cc(-c3cccs3)nc3ccccc23)c1 | -9% | -3% | 0 | -3% | i
COc1ccc(/C=C/C(=O)NC(=S)Nc2ccccn2)cc1 | 8.9µM* | 0% | -1 | -2% | i
Cn1c2cc(B(O)O)sc2c2cnn(Cc3c(F)cccc3F)c(=O)c21 | nt | -9% | nt | -1% | nt
O=C(N[C@@H](Cc1ccccc1)C(=O)NC1CCCCCC1)c1ccco1 | 11µM* | nt | 0 | 3% | i
CCOC(=O)CNC(=O)c1ccc(SCC)cc1 | 13µM* | -1% | -2 | -4% | i
O=C(O)c1ccc(Nc2nc3c(s2)CCCC3)cc1 | ? | 2% | -4 | -5% | i
Cc1cnc(C(=O)Nc2ccccc2-n2cccc2)cn1 | -37% | nt | -4 | 2% | i
N#CCC(=O)Nc1ccc(C(=O)OCC(=O)c2ccc3c(c2)OCO3)cc1 | 45% | 0% | 2 | 45µM* | i
C(=NOCc1ccccc1)c1ccncc1 | 86% | nt | -1 | nt | i
CSc1ccc(CNc2ccccn2)cc1 | 10µM* | -4% | -4 | 1% | i
